# Shown are actives, neighbours in structure and some others; about 3.7% of the full set was active somewhere.
# BRCA1 expr act: increases BRCA1 expression | AID 624202 | MCF7-BRCA1-FFLuc reporter, luminescence, 48 h; response scale: scaled: vehicle 0%, 10 µM genistein 100% | 1.1% of 380,000 active | Potency, µM (top dose mostly 46.1 µM), inactives show top-dose activation, usual class: activators; also: potency is read from the fitted curve at half-maximal effect; nearly all actives have a fitted effect of over 80% in size
#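 MCF7 cells carrying a BRCA1-firefly luciferase reporter (2000 cells/well, phenol-red free MEM) were attached for 2 h at 37 °C, then given compounds for 48 h. Luminescence was read 15 min after luciferase reagent; activity normalized to genistein (10 microM) and DMSO.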
# RGS4 inhibitor: human RGS4 inhibition; P49798; Transcreener GDP fluorescence polarization, RGS4-accelerated GTP hydrolysis; Potency, µM (highest dose often 114 µM), without a hit: at the top dose activity change, negative = inhibition, actives largely listed as inhibitors; 0.039% of 390,000 active; AID 504845; also: potency is read from the fitted curve at half-maximal effect; % is scaled to controls: 0 for no effect and ±100 for the full control effect; nearly all actives have a fitted effect of over 75% in size
# Target sequence (P49798 whole entry, looked up): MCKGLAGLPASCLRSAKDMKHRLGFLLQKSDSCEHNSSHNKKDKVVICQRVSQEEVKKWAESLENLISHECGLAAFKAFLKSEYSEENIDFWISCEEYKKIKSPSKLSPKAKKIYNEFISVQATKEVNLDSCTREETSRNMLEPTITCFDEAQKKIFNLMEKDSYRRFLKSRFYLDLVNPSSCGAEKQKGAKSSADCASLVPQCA
#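 MLSMR compounds (23 nl, pin-transferred) preincubated 10 min at room temperature with a 500nM (2x) first reagent, then RGS4 at 900nM (2x) plus Transcreener GDP mix added; fluorescence polarization (620/688 nm) read before and after 90 min at 30 °C.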
# DRD3 agonist: activates the human D3 dopamine receptor; 0.58% of 410,000 active; AID 652048; D3R DiscoveRx beta-arrestin cells, luminescence, 90 min; max activation, %; P35462; in the data active = max activation above about 30%; also: 0% is about no effect
# Target sequence (P35462 whole entry, looked up): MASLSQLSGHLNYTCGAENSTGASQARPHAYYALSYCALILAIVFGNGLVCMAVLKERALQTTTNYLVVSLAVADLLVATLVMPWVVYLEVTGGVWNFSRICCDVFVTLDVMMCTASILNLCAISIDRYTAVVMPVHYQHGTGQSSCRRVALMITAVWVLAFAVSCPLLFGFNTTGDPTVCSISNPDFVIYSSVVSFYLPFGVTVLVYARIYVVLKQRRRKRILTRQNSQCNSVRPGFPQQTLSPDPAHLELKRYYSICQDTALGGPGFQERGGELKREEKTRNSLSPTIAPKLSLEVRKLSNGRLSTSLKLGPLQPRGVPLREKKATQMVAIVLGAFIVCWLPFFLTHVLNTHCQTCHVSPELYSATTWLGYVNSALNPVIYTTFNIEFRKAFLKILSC
#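 Agonist-mode cell screen: cells plated at 1500/well and incubated overnight at 37 °C, then exposed to library compounds for 90 min at 37 °C. Detection reagent was added for 30–60 min at room temperature, and luminescence was read.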
# PTHR1 agonist: PTHR1 (human) receptor agonism; AID 743266; 0.075% of 410,000 active; HEK293 GP2 PTHR1 cells, GloSensor cAMP luminescence, 1 h; Potency, µM (series often up to 115 µM), for the others: at the highest dose activation, most hits filed as activators; also: potency is read from the fitted curve at half-maximal effect; nearly all actives have a fitted effect of over 55% in size
#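 HEK-293-derived GP2 cells expressing PTHR1 and a GloSensor cAMP reporter, 3,000/well, plated overnight, given luciferin plus IBMX (each 0.5 mM as added) for 1 h at 37 °C, then compound for 1 h at 37 °C. Luminescence was read after 15 min at room temperature.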
# B2AR arrestin: agonists driving beta-arrestin recruitment to human beta2-adrenergic receptor. P07550. beta-arrestin recruitment to beta2AR, cell-based reporter. Potency, µM (highest dose often 46.1 µM), without a hit: at the highest dose activation, usual class: activators. 0.02% of 330,000 active;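 also: potency is read from the fitted curve at half-maximal effect; 0% = DMSO controls and full agonism = EC100 isoproterenol or metaproterenol; nearly all actives have a fitted effect of over 65% in size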
# D3 antag: blocks the human D3 dopamine receptor; P35462; D3R cells, DiscoveRx beta-arrestin luminescence, antagonist mode; hits give low values; max response, negative = inhibition, %; 2.5% of 360,000 active; AID 652054; in the data active = max response below about -50%; inconclusive = no clear call, values can overlap the other calls; also: % is scaled to controls: 0 for no effect and ±100 for the full control effect
#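 Cells plated overnight at 1500 cells/well, then exposed to library compounds with dopamine controls for 90 minutes at 37 degrees C. DiscoveRx reagent added for 30–60 minutes at room temperature; luminescence read, quantitative HTS format.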
# Numbers without * were called inactive; i = inactive; u = inconclusive; x = no result shown; [ ] = another dose, or the depositor's remark. Unless noted, calls follow the shape of the dose curve; as a rule, active = well fitted curve in the direction sought with a large enough effect; inconclusive = small, poorly fitted or top-dose-only effect, or another doubt; inactive = no such curve, though single readings can be large; an effect the other way counts as inactive or inconclusive.
SMILES,BRCA1 expr act,RGS4 inhibitor,DRD3 agonist,PTHR1 agonist,B2AR arrestin,D3 antag
COc1ccc(C(=O)NNC(=O)c2snnc2C)cc1,20.0%,1.7%,-2.8,i,-0.9%,-0.9
O=C(c1cc2cccc([N+](=O)[O-])c2oc1=O)N1CCOCC1,-5.7%,-11.9%,-8.8,-10.8%,0.0%,0.3
O=C1CCSc2c1ccc1ccccc21,34.6%,-4.4%,-6.1,i,x,-28.5
CCCc1nc2c3ccccc3ccn2c1Cc1ccccc1,11.2µM*,x,3.6,-12.0%,x,3.8
CCc1cc2c(=O)[nH]c(-c3ccccn3)nc2s1,-73.8%,u,-22.2,i,u,-68.3*
O=[N+]([O-])c1ccc(O)c(/C=N/Nc2nn[nH]n2)c1,-5.7%,18.0%,-10.9,i,0.1%,u
COC(=O)c1ccc(CN2CCC(Oc3ccc(C(=O)N4CCCCC4)cc3)CC2)cc1,-26.8%,-0.5%,-5.9,-30.6%,x,u
COc1ccc(/C=C/C(=O)c2ccc([N+](=O)[O-])o2)cc1,7.8%,-27.7%,-28.0,-33.7%,0.0%,-75.3*
O=c1[nH]c(CN2CCN(Cc3ccccc3)CC2)nc2scc(-c3ccccc3)c12,0.0%,2.4%,-41.2,-34.8%,-0.1%,-82.0*
COc1ccc(O)c(/C=N/NC(=S)Nc2cccc(S(=O)(=O)N(C)C)c2)c1,-96.2%,u,2.4,-0.1%,0.9%,47.7
CCN(c1ccccc1)S(=O)(=O)c1ccc(C(=O)Nc2nnc(CSC)o2)cc1,-45.3%,4.2%,-1.0,i,-0.4%,-1.3
COc1ccc(OCc2nnc(SCC(=O)NNC(=O)c3ccc(C)cc3)n2C)cc1,-21.3%,16.1%,-25.0,-43.7%,-0.6%,-118.3*
CCN1CCN(c2oc(-c3ccccc3C)nc2S(=O)(=O)c2ccccc2)CC1,-35.8%,-13.0%,-35.8,-23.0%,-0.2%,-83.5*
CC(C)N1CCC(=NNC(=O)c2cccs2)CC1,8.91µM*,11.1%,-7.7,-9.4%,0.2%,2.2
CN(C/C=C/c1ccccc1[N+](=O)[O-])Cc1ccccc1,-6.1%,-1.7%,-0.3,i,-0.7%,-80.2*
COc1ccc(Cl)cc1NC(=O)Nc1cccc([N+](=O)[O-])c1C,-14.5%,-12.2%,-16.7,-17.2%[57.5 µM],0.0%,-76.1*
COC(=O)C(Cc1c[nH]c2ccccc12)NC(=O)CNC(C)=O (stereo not given),3.7%,10.0%,1.4,-24.0%[57.5 µM],-0.1%,-53.3*
CCCCNc1c(-c2ccc(SC3CCCCC3)cc2)nc2cnccn12,-55.5%,-2.9%,39.7*,-9.6%,-0.2%,106.4
CC1CCN(CCCCOc2cccc(Br)c2)CC1,-33.8%,u,-31.7,-21.0%,-0.3%,u
COc1cc2c(cc1OC)C1C/C(=N\O)C(CC(C)C)CN1CC2 (stereo not given),-25.6%,-4.4%,-19.6,i,-0.4%,-58.1*
CC1CCCCN1CCCNC(=O)c1ccc(Br)cc1 (stereo not given),3.3%,0.9%,-30.5,i,-0.6%,-65.0*
CC(=NNc1nc2ccccc2s1)c1ccncn1,-65.4%,-8.1%,-8.7,i,x,-57.4*
CCn1c(SCC(=O)c2ccccc2)nnc1-c1cnccn1,10µM*,4.5%,2.6,i,0.0%,-11.4
Cc1ccc(NC(=O)Cn2nnc(C(=O)NCCc3ccccc3)c2N)cc1,x,-17.1%,-5.8,i,x,x
COc1ccc(-c2nc3sc(CCNC(=O)c4cc(OC)c(OC)c(OC)c4)c(C)n3n2)cc1,7.94µM*,-28.9%,-4.0,-52.6%,x,x
SMILES,BRCA1 expr act,RGS4 inhibitor,DRD3 agonist,PTHR1 agonist,B2AR arrestin,D3 antag
COc1ccc(C(=O)NCCn2cc(SCC(=O)Nc3nnc(C)s3)c3ccccc32)cc1,12.6µM*,-51.6%,1.9,20.0%[57.5 µM],x,18.6
OC1(c2cccc(C(F)(F)F)c2)CCN(Cc2nnnn2Cc2ccccc2)CC1,-2.5%,-3.8%,5.7,-34.0%,-0.3%,5.2
CCCCc1ccc(NC(=O)C2CCCO2)cc1 (stereo not given),1.41µM*,2.0%,5.9,-15.5%[57.5 µM],-1.9%,14.2
CCC(=O)c1ccc(OCC(=O)OC(C)C(=O)Nc2c(C)n(C)n(-c3ccccc3)c2=O)cc1 (stereo not given),13.7%,-11.2%,-8.8,15.3%,x,-16.6
O=C(NC1CCOC1=O)c1ccccc1 (stereo not given),-28.1%,-1.5%,-0.6,i,x,1.5
C[C@@H]1CN([C@@H](C)CO)C(=O)CCCn2nncc2CO[C@H]1CN(C)C(=O)Nc1ccnc(N2CCOCC2)c1,6.0%,x,1.2,-11.8%,x,11.9
CCOC(CNC(=O)c1ccc(N2CCc3ccccc32)c([N+](=O)[O-])c1)OCC,-43.8%,-18.4%,-11.9,-82.0%,2.5%,-66.9*
Cc1ccc(C(=O)Nn2c(C)nc3ccccc3c2=O)cc1C,5.6%,25.7%,0.2,-17.3%,-0.2%,20.9
COc1ccc2[nH]c3c(c2c1)CCN1C(=O)C(CC(=O)NCCCN(C)C)C[C@H](C(=O)N2CCCCC2)[C@@]31CCc1ccccc1 (stereo not given in full),-30.4%,18.2%,1.2,-17.5%,0.5%,-11.0
COCCCNC(=O)CC(NS(=O)(=O)c1ccc(C)cc1)c1ccco1 (stereo not given),-6.9%,26.1%,8.7,i,0.3%,-58.0*
C/C(=C\c1ccccc1)CN1CCC(C(=O)N2CCCCC2)CC1,-8.8%,-3.1%,-12.4,-24.2%,-0.1%,-56.8*
COc1cc(Cl)cc(/C=C/c2ccc3cccc(O)c3n2)c1OC,-62.6%,-1.2%,-1.1,-2.2%,0.2%,-93.7*
O=C(Nc1ccc(Br)cc1)c1cccc(OC(=S)N2CCOCC2)c1,-37.0%,-1.7%,1.7,-35.0%,0.4%,-14.0
CN(Cc1ccccc1)C(=O)c1cccc(NC(=O)Cc2ccc(NC(=O)C3CCCN(C(=O)C4CC4)C3)cc2)c1 (stereo not given),5.2%,0.7%,-7.6,-22.1%,x,3.7
COc1ccccc1NC1=NCC(=O)N1Cc1ccccc1,21.0%,9.8%,1.9,15.1%[57.5 µM],-0.9%,-0.1
CCc1ccc(NC(=O)CSc2nc(C)cs2)cc1,26.9%,x,-12.4,i,x,-20.9
CC(C)CCNC(=O)C(c1ccc(O)cc1)N(Cc1ccco1)C(=O)CCC(=O)Nc1nccs1 (stereo not given),-10.8%,-5.1%,2.4,-16.6%,0.0%,3.5
CCCCn1nnnc1C1(C)CCC(=O)N1Cc1cccnc1 (stereo not given),13.4%,x,4.2,-12.4%,x,28.4

# Bioassay records deposited in PubChem by National Center for Advancing Translational Sciences (NCATS).
